High-throughput results (PubChem)
Most compounds without a hit are left out; they make up all but 10% or so of the library.
GLS inh: qHTS for Inhibitors of Glutaminase (GLS); GLS enzymatic activity, qHTS titration; Potency, µM (top dose mostly 45.5 µM), without a hit: at the top dose activity change, negative = inhibition, most hits filed as inhibitors; 410,000 compounds, 0.21% hits; note: % is set by controls: 0 for no effect and ±100 for the full control effect
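Enzyme dispensed in phosphate buffer (45 mM, pH 8.2, 0.02% Tween-20), compounds pinned in, then 1 mM L-glutamine solution and the glutamate oxidase–HRP–Amplex Red mix added; fluorescence read immediately and again after 30 min at room temperature.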
BAZ2B inh: qHTS Assay for Inhibitors of BAZ2B | AID 504333, 2011 | Potency, µM (highest dose often 114 µM), for the others: at the highest dose activity change, negative = inhibition, most hits filed as inhibitors | AlphaScreen BAZ2B-H3K14Ac peptide displacement | 360,000 compounds, 4.4% hits | Bromodomain adjacent to zinc finger domain protein 2B (Homo sapiens), Q9UIF8; note: % is set by controls: 0 for no effect and ±100 for the full control effect; nearly all actives have a fitted effect of over 60% in size
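AlphaScreen luminescence quantifies BAZ2B engagement of H3K14Ac peptide; the protein and biotinylated peptide are both at 50 nM final, buffer PBS pH 7.4 with 0.01% Tween-20, all steps at room temperature.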
HP1b chromo inh: HTS for Inhibitors of HP1-beta Chromodomain Interactions with Methylated Histone Tails; Chromobox protein homolog 1 (Homo sapiens), P83916; AlphaScreen HP1-beta / biotin-H3K9me3 peptide binding; Potency, µM (series often up to 114 µM), for inactives: at the top dose activity change, negative = inhibition, most hits filed as inhibitors; 390,000 compounds, 0.56% hits; AID 540317, 2011; note: nearly all actives have a fitted effect of over 70% in size
Target sequence (P83916 whole entry, looked up): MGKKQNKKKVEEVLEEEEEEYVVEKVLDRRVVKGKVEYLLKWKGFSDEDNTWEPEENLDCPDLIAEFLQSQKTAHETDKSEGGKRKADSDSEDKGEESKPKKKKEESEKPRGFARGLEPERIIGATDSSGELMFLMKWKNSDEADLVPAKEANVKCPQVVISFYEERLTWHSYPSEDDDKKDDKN
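Compound inhibition of the preformed complex between 50 nM HP1-beta and 50 nM biotinylated H3K9me3 peptide was read by AlphaScreen. Buffer was PBS pH 7.4 with 0.01% Tween-20. Incubations ran 30 min at room temperature, with 10 ug/mL donor/acceptor beads.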
JMJD2A Tudor inh: qHTS Assay for Inhibitors of JMJD2A-Tudor Domain; AlphaScreen JMJD2A-Tudor / H3K4me3 peptide binding; AID 504339, 2011; Potency, µM (highest dose often 114 µM), without a hit: at the top dose activity change, negative = inhibition, actives largely listed as inhibitors; 390,000 compounds, 4.4% hits; note: % is set by controls: 0 for no effect and ±100 for the full control effect; nearly all actives have a fitted effect of over 50% in size
G9a inh: qHTS Assay for Inhibitors of Histone Lysine Methyltransferase G9a. AID 504332, 2011. Histone-lysine N-methyltransferase EHMT2 (Homo sapiens), Q96KQ7. 350,000 compounds, 8.8% hits. G9a H3K9 monomethylation, AlphaScreen, 2 h. Potency, µM (series often up to 102 µM), without a hit: at the highest dose activity, negative = inhibition, hits mostly inhibitors; note: % is set by controls: 0 for no effect and ±100 for the full control effect; nearly all actives have a fitted effect of over 75% in size
Target sequence (Q96KQ7 913-1193 limits assumed): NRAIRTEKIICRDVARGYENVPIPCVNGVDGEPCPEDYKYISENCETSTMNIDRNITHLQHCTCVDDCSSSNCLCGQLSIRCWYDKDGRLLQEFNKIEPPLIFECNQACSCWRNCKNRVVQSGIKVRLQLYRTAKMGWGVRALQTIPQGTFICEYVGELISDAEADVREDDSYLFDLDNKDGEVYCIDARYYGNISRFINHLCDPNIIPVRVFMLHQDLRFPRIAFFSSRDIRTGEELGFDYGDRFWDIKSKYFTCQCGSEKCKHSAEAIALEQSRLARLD
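Step 1: enzyme (final 20 nM) with compound, 15 min RT. Step 2: substrate peptide 500 nM and SAM 20 uM, 2 h RT. Step 3: anti-H3K9me1 antibody and AlphaScreen beads, 10 min, then plate read.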
Active calls of the source: *; u = inconclusive; x = no result given; ! = not confirmed by another sample; [ ] = remark or other dose. Calls come from the whole dose curve; as a rule, active = well fitted curve in the direction sought with a large enough effect; inconclusive = small, poorly fitted or top-dose-only effect, or another doubt; inactive = no such curve, though single readings can be large; an effect the other way counts as inactive or inconclusive. Potency is the fitted concentration of half-maximal effect.

SMILES	GLS inh	BAZ2B inh	HP1b chromo inh	JMJD2A Tudor inh	G9a inh
COc1cc(C(=O)N2C(=O)CCC2=O)cc(OC)c1OC	-26%	u	64%	-13%	35µM*
CN(C)CCCN1C(=O)C(O)=C(C(=O)c2cc3ccccc3o2)C1c1ccccc1 (stereo unspecified)	-7%	u	56%	-24%[11.4 µM]	14µM*
CC(C)c1nc(SCC(=O)c2ccc(F)cc2)c2ccccc2n1	2%	49%	104%	118%	40µM*
COc1ccc(CCNC(=O)C(=O)c2cn(CC(=O)N3CCOCC3)c3ccccc23)cc1OC	-1%	u	23%	-3%	-4%
O=C(O)c1ccc2c(c1Nc1ccccc1)C(=O)c1ccccc1C2=O	2%	u	40µM*	50µM*	40µM*
Nc1nnc(SCC(=O)Nc2cccc(S(N)(=O)=O)c2)s1	-3%	1%	44%	-9%	-37%
CCOC(=O)C1=C(O)C(=O)NC(c2ccccc2)=C(OC2CCCCC2)C1	-3%	-9%	26%	-19%	50µM*
COc1cc(OC)c(NC(=O)Cn2c(=O)cc(C)c3c(C)nn(-c4ccc(C)cc4)c32)cc1Cl	-12%	-19%	-13%	-17%	19%[59 µM]
CCOC(=O)c1sc(NNC(=O)c2ccc(C)cc2)nc1C	1.3µM*	-3%	38%	-12%	u
CCN(CC)CCCn1c(=S)[nH]c2ncccc2c1=O	10%	-9%	u	8.9µM*	50µM*
COc1cccc(Cn2cnc(-c3ccccc3OC)c2-c2cccs2)c1	-2%	x	x	x	x
Cc1cc(O)c(Sc2ncn[nH]2)cc1NS(=O)(=O)c1ccc(Cl)cc1	0%	-20%	27%	-17%	3%[12.7 µM]
O=C(COC(=O)c1cc(S(=O)(=O)N2CCOCC2)ccc1F)Nc1c(Cl)cccc1C(F)(F)F	0%	10%	27%	-1%	-21%[0.501 µM]
O=C(Cc1ccc(F)cc1)OCN1C(=O)c2ccccc2C1=O	0%	79µM*	46%	-9%	28µM*
O=Cc1cc([N+](=O)[O-])ccc1N1CCN(Cc2ccc3c(c2)OCO3)CC1	0%	u	7%	u	45µM*
CCOC(=O)Cc1nnc(NC(=O)c2ccccc2OCC)s1	1%	5%	43%	-1%	-43%[59 µM]
COc1cc(C(=O)NC(=S)NNC(=O)[C@H]2C[C@@H]2c2ccccc2)cc(OC)c1OC	15%	-1%	15%	-24%	40µM*
CC1=NN(c2cccc(F)c2)C(=O)/C1=C/c1ccc(N(C)C)cc1	3%	-26%	-2%	-17%	-16%
COc1ccc(C(CNC(=O)c2cccc(S(=O)(=O)Nc3ccc(C)cc3)c2)N2CCOCC2)cc1 (stereo unspecified)	0%	-3%	19%	-12%	-1%[0.501 µM]
O=C1Nc2ccccc2SC1c1ccccc1Cl (stereo unspecified)	-10%	x	17%[57 µM]	-10%	x
Nc1nc(-c2ccco2)c(-c2ccco2)s1	-1%	45µM*	u	u	u
OC(c1ccccc1)c1ncc(-c2cccc(OCc3ccccc3)c2)[nH]1 (stereo unspecified)	15%	x	x	x	x
CCCCc1nnc(NC(=O)C2CC(=O)N(Cc3ccccc3)C2)s1 (stereo unspecified)	0%	-26%	9%	-19%	-23%
CCOC(=O)c1cc(S(=O)(=O)Nc2ccccc2OCC)[nH]n1	-3%	50µM*	-1%[57 µM]	50µM*	8.9µM*
CCOC(=O)c1c(C)n(C)c2ccc(OC)c(NC(=O)CN3CCN(C4CCCCC4)CC3)c12	36%	33%	13%	-19%	-39%
SMILES	GLS inh	BAZ2B inh	HP1b chromo inh	JMJD2A Tudor inh	G9a inh
O=C(COC(=O)c1ccc2c(c1)OCO2)Nc1ccccc1OC(F)F	-9%	x	32%	2%	x
Fc1ccccc1N1CCN(C2CCCN(Cc3cccc(C(F)(F)F)c3)C2)CC1 (stereo unspecified)	11%	-35%	15%	-32%	-9%
Cn1c(NC(=O)c2ccccc2F)cc(=O)n(C)c1=O	2%	-30%	36%	-9%	56µM*
COc1ccc(OCCn2nnc3sc4c(c3c2=O)CCCC4)cc1	-10%	50µM*	3%	79µM*	-3%[59 µM]
Cc1ccccc1CSc1nc(C(C)(C)C)cc(=O)[nH]1	-1%	-17%	30%	-7%	-3%
CC[C@@H](C)[C@H]1O[C@]2(CC[C@H]1C)C[C@@H]1C[C@@H](CC=C(C)[C@@H](O[C@H]3C[C@H](OC)[C@@H](O[C@H]4C[C@H](OC)[C@@H](O)[C@H](C)O4)[C@H](C)O3)[C@@H](C)C=CC=C3CO[C@@H]4[C@H](O)C(C)=C[C@@H](C(=O)O1)[C@]34O)O2	x	x	x	x	29%[59 µM]
COc1ccc(C(=O)CCN2CCCC(C)C2)cc1 (stereo unspecified)	0%	-3%	29%	-5%	25µM*
Cc1ccccc1OCC(=O)Nc1ccccc1OCc1cc(=O)n2ccccc2n1	7%	8%	32%[57 µM]	1%	1%[59 µM]
O=C(O)Cn1c(=O)c2c3c(sc2n(Cc2ccccc2)c1=O)CCCC3	6%	89µM*	59%	0%	-34%
COCCn1c(C)cc(C(=O)COc2cccnc2[N+](=O)[O-])c1C	1%	-31%	11%	-28%	u
COC(=O)C(CSCc1ccccc1)NC(=O)CCNC(=O)OCc1ccccc1 (stereo unspecified)	1%	x	x	x	x
CCOC(=O)Cn1cc(/C=C/[N+](=O)[O-])c2ccccc21	-2%	u	30%	-31%	x
O=C(O)c1ccccc1Nc1ccc([N+](=O)[O-])cc1C(=O)O	6%	u	-5%	32µM*	32µM*
Cc1oc2c(c(=O)c1C)C(=O)CC(c1ccccc1)C2 (stereo unspecified)	4%	3%	24%	-9%	-29%[59 µM]
Cc1ccc(-c2cc(C(=O)Nc3ccccc3C)c3ccccc3n2)o1	-26%	-4%	-23%	79µM*	1.8µM*
O=C(CSc1ncccc1-c1nc2ccccc2[nH]1)NCc1ccco1	u	56µM*	u	35µM*	10µM*
CCOC1=C2CN(S(=O)(=O)c3ccc(C)cc3)[C@H](c3ccccc3)C[C@@H]2N(S(=O)(=O)c2ccc(C)cc2)[C@H](c2cccs2)C1	-2%	x	x	x	x
CCCCOc1ccc(-c2nnc(-c3ccncc3)o2)cc1	0%	9%	19%	-9%	12%
CC(C)(C)OC(=O)NCCCC[C@H](NC(=O)c1[nH]cnc1C(=O)Nc1ccc(CNC(=O)OC(C)(C)C)cc1)C(=O)OC(C)(C)C	-10%	0%	46%	-24%	28%[59 µM]
CCOC(=O)c1c(Cc2ccccc2)c[nH]c1C	-11%	-15%	-13%	-10%	56µM*
COc1ccccc1CNCCCCCCNCCCCCCCCNCCCCCCNCc1ccccc1OC	x	x	x	x	10µM*!
CCOC(=O)SC1=N/C(=C\c2ccc(N(C)C)cc2)C(=O)S1	16%	13µM*	35µM*	20µM*	10µM*
CCCN(CCC)CCCNC(=S)Nc1ccc2nc(N3CCCC3)cc(C)c2c1	16%	5%	9%	u	40µM*
CN1CCC23c4ccccc4NC1C21CCN(C)C3Nc2ccccc21	32%	x	1%	-21%	x
CCOC(=O)C1CN(S(=O)(=O)c2ccccc2)CCN1S(=O)(=O)c1ccccc1 (stereo unspecified)	5%	-12%	39%	-9%	4%[12.7 µM]
